Assay outcomes from PubChem BioAssay.
This is a sample that favours compounds with a hit; in the whole collection about 32% have one here.
CYP2C19 activ: cytochrome P450 2C19 (human) activation | P33261 | recombinant CYP2C19, luciferin-H EGE luminescence; stronger effect = higher value; 0 = fully inhibited enzyme, 1 = untreated enzyme | activation factor at 5 µM | 96,000 tested, under 10 active | AID 1025;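 active means activation factor of at least 2 at 5 µM in the primary screen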
CYP2C9 inhib: inhibitors of human CYP2C9; inhibition, % at 5 µM; AID 777; CYP2C9 Supersomes, luciferin-H conversion, luminescence; 96,000 tested, 20% active;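 active means blocking of liver enzyme CYP2C9 beyond about 50% at 5 µM, limit read from the data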
Target sequence (P11712 whole entry, looked up): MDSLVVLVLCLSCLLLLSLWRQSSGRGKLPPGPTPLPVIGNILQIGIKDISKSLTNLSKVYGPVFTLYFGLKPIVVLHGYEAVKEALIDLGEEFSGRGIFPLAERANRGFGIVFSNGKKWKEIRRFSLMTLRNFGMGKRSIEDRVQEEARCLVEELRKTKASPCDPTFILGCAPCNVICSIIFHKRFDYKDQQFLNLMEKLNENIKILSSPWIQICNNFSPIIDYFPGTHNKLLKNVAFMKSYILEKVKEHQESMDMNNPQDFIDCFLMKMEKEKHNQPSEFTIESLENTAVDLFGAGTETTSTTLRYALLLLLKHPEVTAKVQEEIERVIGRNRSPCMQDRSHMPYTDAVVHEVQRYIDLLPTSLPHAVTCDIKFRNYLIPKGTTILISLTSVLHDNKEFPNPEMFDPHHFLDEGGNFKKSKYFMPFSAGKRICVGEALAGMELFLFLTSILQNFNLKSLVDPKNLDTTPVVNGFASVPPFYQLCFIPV
CYP2C19 inh: human CYP2C19 inhibition | CYP2C19 Supersomes, luciferin-H EGE luminescence, 30 min | inhibition, % at 5 µM | 96,000 tested, 21% active | AID 778;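 active means CYP2C19 inhibition above a set limit at 5 µM in the primary screen, cut at about 50% in these data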
CYP2C9 act: activators of human CYP2C9; 96,000 tested, 1.4% active; activation factor at 5 µM; P11712; recombinant CYP2C9, luciferin-H conversion, luminescence; stronger effect = higher value; factor 1 = untreated enzyme, 0 = blocked;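 active means activation factor of 2 or more for CYP2C9 at a 5 µM dose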
PostGolgi ctrl: inhibits growth of the yeast control strain; 98,000 tested, 5% active; AID 738; inhibition, % at 10 µM; efflux-deficient yeast background strain, growth absorbance A615, 16 h
PostGolgi yeast: growth inhibition of a yeast mutant, post-Golgi transport screen; post-Golgi transport phenotypic cell assay; inhibition, % at 10 µM; 98,000 tested, 0.9% active;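 further: yeast cells grown in 1536-well plates; yeast grown about 18 h at 30C before absorbance read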
A number is an active result; – = inactive; · = not tested or not shown. Unless noted, no stated cut-off is given here; in the data, active means inhibition above about 30%; inactive means the rest.

SMILES	CYP2C19 activ	CYP2C9 inhib	CYP2C19 inh	CYP2C9 act	PostGolgi ctrl	PostGolgi yeast
CC(C)(C)c1csc(NC(=O)c2ccc3nccnc3c2)n1	–	–	–	–	–	–
COc1ccc(NC(=O)CSc2nnc(Cc3cccn3C)n2CCc2ccccc2)c(OC)c1	–	–	74.8	–	–	–
COc1ccc(CCN2CC(C#N)=C3c4cc(OC)c(OC)cc4CCN3C2)cc1OC	–	76	65	–	–	–
Clc1cccc(Nc2c3c(nc4ncnn24)CCC3)c1	–	–	60	–	–	–
O=C1CSc2ccccc2N1Cc1ccc(F)cc1	–	70	69	–	–	–
OCCNc1nc(C2CC2)nc2c1nnn2Cc1ccccc1Cl	–	60.4	81.7	–	–	–
CCn1c(CSc2nc3ccccc3s2)nnc1SCC(=O)c1ccc(O)cc1O	–	–	–	–	–	–
Cc1cc(F)ccc1NCc1cc2c(cc1[N+](=O)[O-])OCO2	–	–	–	–	–	–
O=C(CCNc1ccc(F)cc1)c1ccco1	–	–	65.0	–	–	–
COC(=O)c1ccc(CSc2ncnc3sc(C)c(C)c23)o1	–	–	–	–	–	–
O=C(/C(=C/c1ccc(Cl)cc1)c1nc2ccccc2[nH]1)c1cccs1	–	99	76	–	101	104
CCOc1ccc(CCNC(=O)CN2CCN(Cc3ccccc3F)C2=O)cc1OCC	–	–	–	–	–	–
c1ccc(Cn2nnc3c(N4CCN(Cc5ccc6c(c5)OCO6)CC4)ncnc32)cc1	–	85	84	–	–	–
COc1ccc(CCNC(=O)CN(C)S(=O)(=O)c2cccs2)cc1OC	–	–	–	–	–	–
O=C(CCCc1nc2ccccc2s1)Nc1nccs1	–	–	–	–	–	–
Cc1c(NC(=O)/C(C#N)=C/C2CC=CCC2)c(=O)n(-c2ccccc2)n1C (stereo unspecified)	–	–	–	–	–	–
S=C(Nc1ccccc1)c1ccccn1	–	–	–	–	–	–
Cn1cc(C(=O)c2ccc(Cl)cc2Cl)cc1C(=O)N/N=C(\N)COc1ccccc1	–	–	–	–	–	–
CCN(CC)c1ccc(NC(=O)Nc2ccccc2C(F)(F)F)cc1	–	–	–	–	–	–
Cc1ccc2c(CSc3nc4ccccc4c(=O)n3CCCO)cc(=O)oc2c1C	–	96	68	–	32	–
Cc1cc(NCCCn2ccnc2)n2ncc(-c3ccccc3)c2n1	–	98	99	–	38	–
COc1ccc(CCNC(=O)C2CC(c3ccccc3[N+](=O)[O-])=NO2)cc1 (stereo unspecified)	–	–	–	–	–	–
COc1ccc(C2CCCN2C(=O)Nc2ccccc2)cc1OC (stereo unspecified)	–	–	72	–	–	–
N#CC(c1cccc(Cl)c1)c1ccc2c(C(F)(F)F)cc(C(F)(F)F)nc2n1 (stereo unspecified)	–	77.7	–	–	101.6	99.4
COC(=O)C(C)N1C(=O)S/C(=C/c2cc(C)n(C(C)C)c2C)C1=O (stereo unspecified)	–	–	–	–	–	–
SMILES	CYP2C19 activ	CYP2C9 inhib	CYP2C19 inh	CYP2C9 act	PostGolgi ctrl	PostGolgi yeast
COc1ccc(OC)c(NC(=O)N[C@@H](Cc2ccccc2)C(=O)O)c1	–	–	–	–	–	–
C/C(Cn1nnc([N+](=O)[O-])n1)=N\NC(=O)c1ccccc1Cl	–	–	–	–	–	–
CC1CN(c2oc(-c3cccs3)nc2C#N)CC(C)O1 (stereo unspecified)	–	–	–	–	–	–
O=C(Nc1ccccc1)C1=C(O)CC(c2ccoc2)CC1=Nc1ccccc1 (stereo unspecified)	–	–	–	–	46	–
Cn1c(OCc2ccc3c(c2)OCO3)nc2c1c(=O)n(Cc1ccc(Cl)c(Cl)c1)c(=O)n2C	–	80	–	–	–	–
Cc1cnc(C(=O)Nc2ccc(N3CCN(C(=O)OC(C)(C)C)CC3)cc2)cn1	–	–	–	–	–	–
COCCNCC(=O)NCC12CC3CC(CC(C3)C1)C2	–	–	–	–	–	–
COc1ccc(CSc2nnnn2C)cc1F	–	–	72	–	–	–
COc1cc(Cl)c(S(=O)(=O)NCc2ccccn2)cc1Cl	–	–	81.2	–	–	–
COc1ccc(C)cc1NC(=O)CN(C)S(=O)(=O)c1cnc[nH]1	–	72.8	78.1	–	–	–
Cc1c(C)c2cc(Cl)c(O)c(CN3CCN(C)CC3)c2oc1=O	–	–	–	–	–	36
Clc1ccccc1CSc1nnc(/C=C/c2ccccc2)o1	–	–	–	–	–	–
O=C(CCc1nc(-c2ccccc2)no1)NCc1cccnc1	–	50.9	–	–	–	–
COc1ccc(NC(=O)CSc2ncccc2C(=O)OC(C)C)cc1OC	–	77	92	–	–	–
CCc1ccc(OCc2nc(-c3ccccn3)no2)c(Br)c1	–	74	95	–	–	–
O=C(CSc1nc2ccccc2s1)Nc1ncccn1	–	–	–	–	–	–
CCOC(=O)c1c(C)[nH]c(C(=O)C(C)OC(=O)c2cccc(OCc3c(C)noc3C)c2)c1C (stereo unspecified)	–	90	79	–	–	–
Cc1ccc(S(=O)(=O)CC2CSc3nc4ccccc4n32)cc1 (stereo unspecified)	–	53.7	67.9	–	–	–
Cc1ccc(C)c(Cn2c(=O)n(-c3ccc(CC(=O)NCc4ccco4)cc3)c(=O)c3sccc32)c1	–	–	–	–	–	–
CC1(C)N=C(c2ccccc2)C(=O)N1	–	–	–	–	–	–
Cc1ccc(F)cc1NC(=O)C1CCN(c2cnccn2)CC1	–	–	–	–	–	–
COC(=O)c1cc(NC(=O)Nc2cc(OC)ccc2OC)cc(C(=O)OC)c1	–	51	–	–	–	–
Cc1cc(-c2cc(N)n(-c3ccccc3)n2)c(C)n1C1CCCC1	–	–	–	–	–	–
Cc1ccc(C)n1-c1ccc(C(=O)O)cc1	–	56	–	–	–	–
CCOC(=O)CC1C(=O)NCCN1S(=O)(=O)c1ccc(Cl)cc1Cl (stereo unspecified)	–	–	–	–	–	–
CCOC(=O)Cn1c(C)c(Br)c(=O)c2cccc(C)c21	–	–	–	–	–	–
Cn1c(=O)c2c(ncn2CC(O)CNc2ccc(Br)cc2)n(C)c1=O (stereo unspecified)	–	–	75	–	–	–
CCn1c(SCc2ccc(C#N)cc2)nnc1-c1ccc(S(=O)(=O)N2CCCCC2)cc1	–	–	–	–	43.0	–
CCN1CCN(C(CNS(=O)(=O)c2ccc(OC)cc2)c2cccnc2)CC1 (stereo unspecified)	–	–	–	–	–	–
